The source of these data is PubChem BioAssay.

Molecules are shown by their SMILES. Activity calls are given as the source filed them. Unless noted, the rule behind the calls is not given here.

The test system of test [1] is Wnt5a (protein binding on small-molecule microarray). The test is described as follows: Wnt5a binders on small-molecule microarray, primary screen, biophysical, 635/667 nm fluorescence (AID 1142).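 Note: fluorescence read at 667 nm with signal to noise per printed feature.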 Particulars: 635 nm fluorescence, higher = more signal.
A short description of test [2]: cell viability in Huh7 cells, primary screen, cytotoxicity control for HCV replication inhibitor project, CellTiter-Glo luminescence, basal, 48 h (AID 1143).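 Note: Huh7 hepatoma cells carrying a hepatitis C replication reporter with no stimulus; test concentration not given here.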 Particulars: Huh7 HCV replicon, higher = more signal, called active from +8 up or from −8 down.
Test [3] can be described thus: P. aeruginosa biofilm formation inhibitors, primary screen, PAO1 strain, BacTiter-Glo luminescence, LB-PBS (AID 1144). Particulars: 12 h, higher = more signal.
A short description of test [4]: CREB reporter modulators without forskolin, primary screen, cell-based, PC12, CRE-LacZ reporter, unstimulated (AID 1145). The conditions noted are these: no forskolin, luminescence, 4.5 h, higher = more signal, called active from +8 up or from −8 down.
Test [5] is described as follows: CREB reporter modulators under forskolin, primary screen, cell-based, PC12, CRE-LacZ reporter, forskolin-stimulated (AID 1146).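 Note: PC12 cells with 6xCRE LacZ reporter stimulated by forskolin 10 µM; beta-galactosidase reporter signal reflecting CREB driven transcription.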 Particulars: luminescence, 4.5 h, higher = more signal, called active from +8 up or from −8 down.
Test [6] concerns the target Streptavidin (Streptomyces avidinii) (UniProt P22629). The test can be described thus: streptavidin binders on small-molecule microarray, primary screen, artefact control for SMM compound annotation, biophysical, 635/667 nm fluorescence (AID 1147).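 Note: signal reflects streptavidin binding to arrayed compounds as a control protein.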 Particulars: streptavidin binding, higher = more signal.
Test [7] in a line: small-molecule binders of probe aInhba, primary screen, biochemical, small-molecule microarray, 635/667 nm fluorescence (AID 1148).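 Note: score merges 667nm spot fluorescence with signal-to-noise for antibody binding to printed compounds.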 The conditions noted are these: higher = more signal.
Test [8] has as its target Torsin-1A (Homo sapiens) (UniProt O14656). The test is described as follows: torsin A binders from cell lysate, primary screen, small-molecule microarray, wild-type, 635/667 nm (AID 1149). Particulars: COS7 hTOR1A-WT lysate, 635 nm fluorescence, higher = more signal.
The target is the same in test [9]. The test is described as follows: small-molecule binders of mutant TOR1A in lysate, primary screen, cell lysate, small-molecule microarray, COS7 lysate, 635/667 nm fluorescence (AID 1150).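 Note: score pools 667 nm emission and signal to noise measuring lysate protein binding.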 Particulars: COS7 hTOR1A mutant lysate, 635 nm fluorescence, higher = more signal.
The subject of test [10] is Sonic hedgehog protein (Shh). The test can be described thus: small-molecule binders of Shh protein, primary screen, biochemical, small-molecule microarray, 635/667 nm fluorescence (AID 1151).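 Note: Shh protein binding to compounds spotted on small-molecule microarray slides; score combines spot fluorescence intensity with signal-to-noise across triplicate slides.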 The conditions noted are these: small-molecule microarray binding, 635 nm fluorescence; higher = more signal.
The nature of test [11]: E. coli DRC41 culture turbidity changes, primary screen, E. coli filamentation inducer project, strain DRC41, OD650, 48 h (AID 1152).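 Note: E. coli MC1000 strain DRC41 lacking acrAB efflux pump and sulA.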 The conditions noted are these: E. coli DRC41 (acrAB sulA), higher = more signal, called active from +8 up or from −8 down.
Test [12] can be described thus: small-molecule binders of probe aLefty1, primary screen, biochemical, small-molecule microarray, 635/667 nm fluorescence (AID 1153).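 Note: score merges spot fluorescence with signal-to-noise ratio from the scanned slide images.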 The conditions noted are these: higher = more signal.
Test [13] can be described thus: PSAC antagonists in infected red cells, primary screen, cell-based, P. falciparum Indochina, OD700, 1 h (AID 1154). Particulars: P. falciparum Indochina infected RBC osmotic lysis, higher = more signal, called active from +8 up or from −8 down.
Test [14] is described as follows: PSAC antagonists in infected red cells, primary screen, cell-based, P. falciparum Indochina, OD700, 2 h (AID 1155).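 Note: lysis reports solute entry through the parasite surface anion channel PSAC; channel blockers reduce lysis of infected cells.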 The conditions noted are these: P. falciparum Indochina infected erythrocytes, osmotic lysis OD700; higher = more signal, called active from +8 up or from −8 down.
A short description of test [15]: osmotic lysis modulators in infected erythrocytes, primary screen, PSAC antagonist project, cell-based, P. falciparum Indochina, OD700, 3 h (AID 1156). Particulars: higher = more signal, called active from +8 up or from −8 down.
Test [16] in a line: PSAC antagonists in infected red cells, primary screen, cell-based, P. falciparum Indochina, OD700, 18 h (AID 1157). The conditions noted are these: P. falciparum Indochina infected erythrocytes, osmotic lysis OD700, 18 h; higher = more signal, called active from +8 up or from −8 down.
Test [17] in a line: modulators of S6 phosphorylation in cells, primary screen, cell-based, A549, cytoblot, luminescence, serum-stimulated (AID 1158).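 Note: serum-stimulated A549 lung adenocarcinoma cells; signal is phosphorylated S6 detected by cytoblot immunostaining with HRP secondary.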 The conditions noted are these: A549 phospho-S6 cytoblot, 5 h, higher = more signal.
Test [18] has as its target NADPH oxidase 2 (Homo sapiens) (UniProt P04839). The test is described as follows: NOX2-dependent H2O2 signal modulators, primary screen, NOX inhibitor project, cell-based, HEK293-NOX2, PMA-stimulated, Amplex Red fluorescence (AID 1159). Note: test concentration not given here. Particulars: 45 min, higher = more signal, called active from +8 up or from −8 down.
Test [19] has as its target NADPH oxidase 4 (Homo sapiens) (UniProt Q9NPH5). The test can be described thus: NOX4-dependent H2O2 signal modulators, primary screen, NOX inhibitor project, cell-based, HEK293-NOX4, tetracycline-induced, Amplex Red fluorescence (AID 1160). The conditions noted are these: 45 min, higher = more signal, called active from +8 up or from −8 down.
For test [20], the target named is NADPH oxidase 5 (Homo sapiens) (UniProt Q96PH1). The test is described as follows: NOX5-dependent H2O2 signal modulators, primary screen, NOX inhibitor project, cell-based, HEK293-NOX5, Amplex Red fluorescence (AID 1161). The conditions noted are these: HEK293-NOX5, ionomycin, 45 min, higher = more signal.
Sequence of NADPH oxidase 5 (Homo sapiens) (Q96PH1 whole entry, looked up): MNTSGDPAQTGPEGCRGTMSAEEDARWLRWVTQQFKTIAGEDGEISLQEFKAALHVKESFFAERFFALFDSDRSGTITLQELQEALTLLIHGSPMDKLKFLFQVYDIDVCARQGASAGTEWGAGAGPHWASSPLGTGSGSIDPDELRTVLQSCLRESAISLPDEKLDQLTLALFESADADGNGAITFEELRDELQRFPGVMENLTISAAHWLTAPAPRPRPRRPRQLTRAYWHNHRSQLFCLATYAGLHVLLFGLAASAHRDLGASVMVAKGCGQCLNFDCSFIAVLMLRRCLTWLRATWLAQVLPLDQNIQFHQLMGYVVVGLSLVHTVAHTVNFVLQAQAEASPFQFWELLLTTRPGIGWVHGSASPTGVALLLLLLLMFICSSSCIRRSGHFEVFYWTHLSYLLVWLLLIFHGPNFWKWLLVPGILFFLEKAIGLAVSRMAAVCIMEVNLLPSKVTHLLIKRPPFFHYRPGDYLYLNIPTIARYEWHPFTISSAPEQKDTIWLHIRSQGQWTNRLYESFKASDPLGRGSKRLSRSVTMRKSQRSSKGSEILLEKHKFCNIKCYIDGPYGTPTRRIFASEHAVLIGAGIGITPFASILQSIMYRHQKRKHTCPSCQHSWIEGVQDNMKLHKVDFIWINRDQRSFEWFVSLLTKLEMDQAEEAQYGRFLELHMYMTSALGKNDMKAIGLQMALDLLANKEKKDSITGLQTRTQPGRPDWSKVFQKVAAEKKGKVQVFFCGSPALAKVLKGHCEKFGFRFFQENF

Sequence of Torsin-1A (Homo sapiens) (O14656 whole entry, looked up): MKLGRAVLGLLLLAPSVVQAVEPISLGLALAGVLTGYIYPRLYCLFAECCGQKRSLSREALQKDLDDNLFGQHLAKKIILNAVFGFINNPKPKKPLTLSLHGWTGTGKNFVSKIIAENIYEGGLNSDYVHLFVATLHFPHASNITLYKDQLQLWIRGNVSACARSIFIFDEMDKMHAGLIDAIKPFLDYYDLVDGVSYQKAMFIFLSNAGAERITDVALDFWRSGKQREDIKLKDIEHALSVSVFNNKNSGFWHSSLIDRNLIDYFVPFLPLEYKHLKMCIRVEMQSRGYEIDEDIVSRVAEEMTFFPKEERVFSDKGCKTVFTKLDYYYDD
Sequence of NADPH oxidase 4 (Homo sapiens) (Q9NPH5 whole entry, looked up): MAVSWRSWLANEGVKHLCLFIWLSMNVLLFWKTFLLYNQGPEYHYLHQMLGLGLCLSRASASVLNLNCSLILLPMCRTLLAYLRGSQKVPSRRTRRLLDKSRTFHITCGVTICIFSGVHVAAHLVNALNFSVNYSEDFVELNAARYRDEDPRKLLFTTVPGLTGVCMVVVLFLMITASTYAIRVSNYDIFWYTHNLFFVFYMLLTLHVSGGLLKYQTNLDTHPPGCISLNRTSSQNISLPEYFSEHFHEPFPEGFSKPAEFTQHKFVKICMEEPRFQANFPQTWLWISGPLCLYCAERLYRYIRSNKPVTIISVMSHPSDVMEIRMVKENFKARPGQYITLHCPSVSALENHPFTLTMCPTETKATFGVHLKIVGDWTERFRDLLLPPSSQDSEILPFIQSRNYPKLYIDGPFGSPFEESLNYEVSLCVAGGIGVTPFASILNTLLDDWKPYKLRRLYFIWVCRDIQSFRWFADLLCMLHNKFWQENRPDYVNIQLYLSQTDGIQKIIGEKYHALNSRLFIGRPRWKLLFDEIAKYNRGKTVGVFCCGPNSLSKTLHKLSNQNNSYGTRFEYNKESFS
Sequence of NADPH oxidase 2 (Homo sapiens) (P04839 whole entry, looked up): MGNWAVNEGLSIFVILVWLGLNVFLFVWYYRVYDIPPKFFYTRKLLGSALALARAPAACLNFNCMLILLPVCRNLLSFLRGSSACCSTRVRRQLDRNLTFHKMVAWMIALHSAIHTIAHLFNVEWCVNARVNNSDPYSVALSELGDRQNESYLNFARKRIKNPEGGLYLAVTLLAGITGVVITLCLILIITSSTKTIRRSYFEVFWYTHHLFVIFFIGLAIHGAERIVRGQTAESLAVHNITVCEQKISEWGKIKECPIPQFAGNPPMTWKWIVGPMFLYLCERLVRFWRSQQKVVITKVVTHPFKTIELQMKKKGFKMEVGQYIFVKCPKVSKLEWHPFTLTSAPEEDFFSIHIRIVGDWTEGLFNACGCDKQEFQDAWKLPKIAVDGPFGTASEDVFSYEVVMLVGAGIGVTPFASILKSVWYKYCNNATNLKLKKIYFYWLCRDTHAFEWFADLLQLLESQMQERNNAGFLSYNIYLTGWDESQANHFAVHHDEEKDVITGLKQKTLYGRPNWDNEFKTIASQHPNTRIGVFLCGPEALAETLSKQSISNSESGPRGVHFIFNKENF
Sequence of Streptavidin (Streptomyces avidinii) (P22629 whole entry, looked up): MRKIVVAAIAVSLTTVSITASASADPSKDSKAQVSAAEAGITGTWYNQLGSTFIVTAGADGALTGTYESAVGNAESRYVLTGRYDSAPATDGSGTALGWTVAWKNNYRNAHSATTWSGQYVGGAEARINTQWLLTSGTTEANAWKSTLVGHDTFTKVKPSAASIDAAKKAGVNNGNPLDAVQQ

For `COc1ccc(C#Cc2ccc3c(c2)[C@]2(C(=O)N3)[C@H](c3ccc(O)cc3)N3[C@H](c4ccccc4)[C@H](c4ccccc4)OC(=O)[C@H]3[C@@H]2C(=O)Nc2nc3ccccc3s2)cc1`, the composite z-score came to 0.108 in [1]; 1.02 in test [6]; 0.0797 in test [7]; 1.16 in the test with Torsin-1A (Homo sapiens) [8]; 0.168 with Torsin-1A (Homo sapiens) [9]; 0.329 in test [10]. For the same molecule, the composite z-score in test [12] stood at 0.0994. For the same molecule, the z-score in test [2] is -1.62 (inactive); in test [3] it was -0.52 (inactive); in test [4] it was 0.389 (inactive); in [5], -0.513 (inactive); in [11], 1.38 (inactive); in test [13] it was 0.92 (inactive). The z-score is 0.347 (inactive) in test [14]; 2.43 (inactive) in test [15]; 0.59 (inactive) in [16]; 0.498 in test [17]; 1.13 (inactive) in [18]; -0.838 (inactive) in test [19]. The z-score in test [20] is -1.34.

For `COC(=O)[C@@]1(Cc2ccc(OC)cc2)[C@H]2c3cc(C(=O)N4CCCC4)n(CCO)c3C[C@H]2CN1C(=O)c1ccccc1`, the composite z-score in test [1] is 0.925; in test [6], 0.342; in [7], 0.372; with Torsin-1A (Homo sapiens) [8], -0.48; in the test with Torsin-1A (Homo sapiens) [9] it was 1.44; in test [10], -0.645. Also, the composite z-score in [12] came to 0.399. The z-score in test [2] was -0.794 (inactive); in test [3], -0.14 (inactive); in test [4] it was 0.773 (inactive); in test [5], 1.41 (inactive); in test [11], -1.72 (inactive); in test [13] it was 2.85 (inactive). Further, the z-score was 0.766 (inactive) in test [14]; 1.66 (inactive) in [15]; 0.815 (inactive) in test [16]; 0.604 in test [17]; -0.0722 (inactive) in [18]; -2.96 (inactive) in test [19]. The z-score in [20] is -4.86.

Consider `CCCC[C@@H](O)C1=C(COC)C[C@H]2C(=O)N(C)C(=O)[C@H]2[C@H]1CO`, for which the composite z-score was 0.0849 in test [1]; 0.45 in [6]; -0.128 in [7]; 0.32 with Torsin-1A (Homo sapiens) [8]; 0.227 in the test with Torsin-1A (Homo sapiens) [9]; 0.882 in test [10]. The molecule also yielded a composite z-score in [12] of 0.218. Also, the z-score is -1.61 (inactive) in [2]; -1.55 (inactive) in test [3]; -0.0581 (inactive) in test [4]; -1.18 (inactive) in test [5]; 2.54 (inactive) in test [11]; -0.179 (inactive) in test [13]. The z-score is -1.31 (inactive) in test [14]; -1.12 (inactive) in [15]; -2.19 (inactive) in test [16]; 1.59 in test [17]; -0.342 (inactive) in test [18]; 0.564 (inactive) in test [19]. In [20], this molecule displayed a z-score of 0.819.

In the case of `CCCCNC(=O)c1ccc(C#CC(C)(C)C)c(OC(C)=O)c1`, the composite z-score in test [1] is 0.0744; in test [6] it was 1.01; in test [7] it was -0.21; with Torsin-1A (Homo sapiens) [8], 0.121; in the test with Torsin-1A (Homo sapiens) [9], 0.686; in test [10], 0.804. For the same molecule, the composite z-score in test [12] was -0.148. Further, the z-score in test [2] was -1.7 (inactive); in test [3] it was -0.245 (inactive); in test [4], 1.78 (inactive); in test [5], -0.512 (inactive); in test [11], 0.567 (inactive); in [13], 4.63 (inactive). Besides, the z-score in test [14] was 0.802 (inactive); in test [15], 2.09 (inactive); in test [16] it was 0.181 (inactive); in [17], 0.355; in [18] it was -0.137 (inactive); in test [19], 0.344 (inactive). In [20], this molecule registered a z-score of 0.416.
